{"source": "PubChem BioAssay AID588591", "about": "(National Center for Advancing Translational Sciences (NCATS), 2011)", "note": "The campaign covered roughly 390,000 compounds. About 4,700 (1.2%) were called active. About 4% were inconclusive and are not listed. The call rests on the fitted dose curve; in most records, active means well fitted inhibition curve with a large enough effect; inconclusive means small, poorly fitted or top-dose-only effect, or another doubt; inactive means no such curve, though single readings can be large or run the other way. The sample as a whole holds a higher share of actives than the screen did. On the % scale 0 is the no-effect control and ±100 the full control effect; potency means the concentration at half of the fitted maximal effect."}
{"target": "DNA polymerase eta (Homo sapiens) (UniProt Q9Y253)", "sequence (Q9Y253 whole entry, looked up)": "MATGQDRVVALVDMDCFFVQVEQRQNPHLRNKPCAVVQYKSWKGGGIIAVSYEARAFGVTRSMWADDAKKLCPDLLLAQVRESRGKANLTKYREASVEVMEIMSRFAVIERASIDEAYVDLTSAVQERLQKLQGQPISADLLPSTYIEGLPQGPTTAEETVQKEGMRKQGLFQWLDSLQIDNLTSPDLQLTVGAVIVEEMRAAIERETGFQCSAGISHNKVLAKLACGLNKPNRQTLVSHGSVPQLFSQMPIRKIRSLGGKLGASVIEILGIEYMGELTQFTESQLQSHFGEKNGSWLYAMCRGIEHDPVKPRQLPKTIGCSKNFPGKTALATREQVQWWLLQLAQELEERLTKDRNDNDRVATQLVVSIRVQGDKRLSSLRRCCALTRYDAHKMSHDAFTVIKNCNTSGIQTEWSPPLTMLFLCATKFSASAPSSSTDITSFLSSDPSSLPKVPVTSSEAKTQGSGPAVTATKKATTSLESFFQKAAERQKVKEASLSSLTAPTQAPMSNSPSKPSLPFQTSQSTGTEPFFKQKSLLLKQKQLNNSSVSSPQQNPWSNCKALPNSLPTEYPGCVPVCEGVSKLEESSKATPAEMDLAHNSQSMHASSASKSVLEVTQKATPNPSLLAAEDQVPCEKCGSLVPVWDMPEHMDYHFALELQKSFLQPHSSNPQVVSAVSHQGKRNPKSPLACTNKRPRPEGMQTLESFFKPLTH", "experiment": "qHTS for Inhibitors of Polymerase Eta", "conditions": "recombinant Pol eta, fluorescent DNA replication assay; series mostly up to 114 µM; activity change, negative = inhibition: at the top concentration", "excerpt": "The Y-family of DNA polymerases, such as Pol eta, are specifically involved in DNA repair. Pol eta copies undamaged DNA with a lower fidelity than other DNA-directed polymerases. However, it accurately replicates UV-damaged DNA; when thymine dimers are present, this polymerase inserts the complementary nucleotides in the newly synthesized DNA, thereby bypassing the lesion and suppressing the mutagenic effect of UV-induced DNA damage. […] Thus, while pol eta's (and most likely iota's) normal function is to protect humans against the deleterious consequences of DNA damage, under certain conditions they can have deleterious effects on human health. As a consequence, we propose to utilize a high throughput replication assay to identify small molecule inhibitors of pol eta. In a collaboration between the National Institute of Child Health & Human Development (NICHD) and NIH Chemical Genomics Center, a high-throughput, fluorescent screen was developed to screen the NIH Molecular Libraries Small Molecule Repository (MLSMR). This screen is used to identify inhibitors of pol eta. NIH Chemical Genomics Center [NCGC] NIH Molecular Libraries Probe Centers Network [MLPCN] MLPCN Grant: MH090825 Assay Submitter (PI): Roger Woodgate, NICHD)\nThree microliters of reagents (buffer in column 3 and 4 as negative control and 10 nM Pol eta in columns 1, 2, and 5-48) were dispensed into a 1,536-well black solid-bottomed plate. Compounds (23 nL) were transferred via Kalypsys pin tool equipped with 1536-pin array. The plates were then incubated for 15 min at room temperature, and 1 µL substrate (50 nM final concentration) was added to start the reaction and kinetically read twice at 0 min and 10 min on the Viewlux reader"}
{"smiles": "COc1ccc(-c2cc(NCc3ccc(F)cc3)n3cnnc3n2)cc1", "activity change, negative = inhibition": "-10.6% (inactive)"}
{"smiles": "Cc1ccc(C(=O)Oc2coc(CSc3nnc(NC(=O)c4cccs4)s3)cc2=O)cc1C", "Potency": "7.94 µM (active)"}
{"smiles": "Cc1nc2nc(SCC(=O)NCc3ccco3)nn2c(C)c1Cc1ccccc1", "Potency": "44.7 µM (active)"}
{"smiles": "CCS(=O)(=O)N1CCc2cc(C(=O)NCc3ccc(OC)cc3)ccc21", "activity change, negative = inhibition": "4.55% (inactive)"}
{"smiles": "C/C(=N\\Nc1cccc(C(=O)O)c1)c1ccc2c(c1)Nc1ccccc1S2", "Potency": "20 µM (active)"}
{"smiles": "CC(=O)N1CCc2cc(Br)cc(S(=O)(=O)CCC(=O)NCCc3ccc(Cl)cc3)c21", "activity change, negative = inhibition": "-7.83% (inactive)"}
{"smiles": "Cc1ccc(Cc2cnc(N)s2)o1", "Potency": "79.4 µM (active)"}
{"smiles": "CCCS(=O)(=O)c1ncc(Cl)c(C(=O)Nc2scc(-c3ccccc3)c2C(=O)OCC)n1", "activity change, negative = inhibition": "-15.6% (inactive)"}
{"smiles": "Cc1ccc(O)c(/C=N/NC(=O)COc2ccc3c(C)cc(=O)oc3c2)c1", "Potency": "50.1 µM (active)"}
{"smiles": "CCc1ccccc1NC(=O)Cc1ccc(NC(=O)N2CCCCc3ccccc32)cc1", "activity change, negative = inhibition": "-14.4% (inactive)"}
{"smiles": "C=CC1(C)CC(=O)C2(O)C(C)(O1)C(OC(C)=O)C(O)C1C(C)(C)CCC(O)C12C", "note": "(centres undefined)", "activity change, negative = inhibition": "-5.73% [at 57.1 µM] (inactive)"}
{"smiles": "CCOc1cccc2c1N[C@@H](c1ccc(C(=O)O)cc1)[C@H]1CC=C[C@@H]21", "Potency": "8.91 µM (active)"}
{"smiles": "Cc1c2cnn(-c3ccccc3)c(=O)c2c(C)n1C(C)C(=O)Nc1ccc(Br)cc1F", "note": "(centres undefined)", "activity change, negative = inhibition": "0.659% (inactive)"}
{"smiles": "Cc1c(C(=O)N2CCCC2)oc2c1-c1nn(CC(=O)NCc3ccc(OC(C)C)cc3)cc1CC2", "activity change, negative = inhibition": "-18.6% (inactive)"}
{"smiles": "CCOC(=O)C1CCC(CN(Cc2ccc(OC)cc2)S(=O)(=O)c2ccc(F)c(C(=O)Nc3cc(C)ccc3C)c2)CC1", "note": "(centres undefined)", "activity change, negative = inhibition": "8.54% (inactive)"}
{"smiles": "COc1ccc(-c2cc3ccc(OCc4nn[nH]n4)cc3oc2=O)cc1", "Potency": "17.8 µM (active)"}
{"smiles": "CC(=O)c1ccc(NC(=O)COc2ccccc2-c2nc(-c3ccccc3)no2)cc1", "activity change, negative = inhibition": "-3.54% (inactive)"}
{"smiles": "CCN(C(=O)COC(=O)/C=C/c1nc2ccccc2s1)C1CCS(=O)(=O)C1", "note": "(centres undefined)", "activity change, negative = inhibition": "-11.5% (inactive)"}
{"smiles": "CCOC(=O)C1C(=O)C=C(c2ccc(OC)cc2)CC1c1ccco1", "note": "(centres undefined)", "activity change, negative = inhibition": "-5.95% (inactive)"}
{"smiles": "CN1CCN(C(=O)c2cnn(-c3ccccc3)c2NC(=O)c2ccc([N+](=O)[O-])cc2)CC1", "activity change, negative = inhibition": "-15.4% (inactive)"}
{"smiles": "CC1CCCN(c2nc3c(S(=O)(=O)c4ccc(C(C)C)cc4)nnn3c3ccsc23)C1", "note": "(centres undefined)", "activity change, negative = inhibition": "-12.9% (inactive)"}
{"smiles": "COc1cccc2c1C(=O)c1c(O)c3c(c(O)c1C2=O)CC(O)(C(C)=NNC(=O)c1ccc(Cl)c(Cl)c1)CC3OC1CC(N)C(O)C(C)O1", "note": "(centres undefined)", "Potency": "12.6 µM (active)"}
{"smiles": "Cc1nnc(SCC(=O)NCc2cccs2)[nH]c1=O", "activity change, negative = inhibition": "-2.58% (inactive)"}
{"smiles": "CCOc1ccccc1CNC(=O)C1CCCN(S(=O)(=O)c2ccc3c(ccn3C)c2)C1", "note": "(centres undefined)", "activity change, negative = inhibition": "-23.1% (inactive)"}
{"smiles": "NS(=O)(=O)c1ccc2nc(NC(=O)COc3ccccc3)sc2c1", "activity change, negative = inhibition": "5.57% (inactive)"}
{"smiles": "Cc1cccc(C(=O)NC(=S)N2CCN(c3ccc([N+](=O)[O-])cc3)CC2)c1", "activity change, negative = inhibition": "-10.6% (inactive)"}
{"smiles": "CN(Cc1ccccc1)C(=O)c1cn(C)c2ccc(S(=O)(=O)N3CCCCC3)cc2c1=O", "activity change, negative = inhibition": "-6.85% (inactive)"}
{"smiles": "CCCCN(C)c1nnc(NC(=O)Nc2ccc(Br)c(C)c2)s1", "activity change, negative = inhibition": "-6.03% (inactive)"}
{"smiles": "CCOC(=O)N1CCc2c(sc3c2c(=O)n(Cc2ccccc2)c(=O)n3CC(=O)Nc2cccc(C)c2)C1", "activity change, negative = inhibition": "-20.6% (inactive)"}
{"smiles": "Cc1ccc2nc(-c3ccc(O)cc3)c(Nc3ccc4c(c3)OCO4)n2c1", "activity change, negative = inhibition": "-1.93% (inactive)"}
{"smiles": "CCOc1ccc(N(CC)S(=O)(=O)N2CCCC(C(=O)Nc3ccc(C(C)=O)cc3)C2)cc1", "note": "(centres undefined)", "activity change, negative = inhibition": "-23.1% (inactive)"}
{"smiles": "O=C(NCc1ccco1)c1cnn2c(C(F)(F)F)cc(-c3ccco3)nc12", "activity change, negative = inhibition": "-10.4% (inactive)"}
{"smiles": "Cc1ccc2nc(COc3cccc(NC(=O)Nc4ccc(C)c(Cl)c4)c3)cc(=O)n2c1", "activity change, negative = inhibition": "-18.4% (inactive)"}
{"smiles": "CCOC(=O)C1CCN(C(=O)CSc2c3c(nc4ccc(Cl)cc24)CCCC3)CC1", "activity change, negative = inhibition": "-10.1% (inactive)"}
{"smiles": "CC1CCN(S(=O)(=O)c2ccc(S(=O)(=O)NCc3ccco3)cc2)CC1", "activity change, negative = inhibition": "10.3% (inactive)"}
{"smiles": "O=C(CC1C(=O)N(c2ccccc2)C(=O)N1CCc1cccs1)Nc1ccc(F)cc1", "note": "(centres undefined)", "activity change, negative = inhibition": "-19.1% (inactive)"}
{"smiles": "O=C(c1ccc(CS(=O)(=O)c2ccccc2)o1)N1CCN(c2ccccc2)CC1", "Potency": "50.1 µM (active)"}
{"smiles": "COc1cc(C)ccc1OCCSc1nc2ccc(NC(=O)c3ccc(C)cc3)cc2s1", "activity change, negative = inhibition": "-10.2% (inactive)"}
{"smiles": "O=C(CCc1nnc2ccc(NCc3ccco3)nn12)Nc1cc(F)ccc1F", "Potency": "50.1 µM (active)"}
{"smiles": "COc1c(O)cc2oc(-c3ccc(O)c(O)c3)cc(=O)c2c1O", "Potency": "3.55 µM (active)"}
{"smiles": "O=C(COC(=O)c1ccccc1C(=O)N1CCN(c2ccccc2)CC1)NCc1ccccc1", "activity change, negative = inhibition": "-14.8% (inactive)"}
{"smiles": "Fc1ccc(C(Nc2ccc(Cl)c(C(F)(F)F)c2)c2nnc(-c3ccccc3)o2)cc1", "note": "(centres undefined)", "activity change, negative = inhibition": "-17.1% (inactive)"}
{"smiles": "COc1ccc(Cl)cc1S(=O)(=O)Nc1cccc(C(=O)O)c1", "activity change, negative = inhibition": "-15.3% (inactive)"}
{"smiles": "Cc1ccc(NC(=O)c2ccc3[nH]c(C)cc(=O)c3c2)c(C)c1", "activity change, negative = inhibition": "-3.29% (inactive)"}
{"smiles": "Cc1ccc(-c2cc(C(F)(F)F)n3ncc(C(=O)N4CCCCC4c4cccnc4)c3n2)cc1", "note": "(centres undefined)", "activity change, negative = inhibition": "-12.8% (inactive)"}
{"smiles": "CC(=O)c1cc(-c2ccccc2)[nH]c1N1CCCC1", "activity change, negative = inhibition": "-10.9% (inactive)"}
{"smiles": "COc1ccc(CCNc2ncnc3c2cnn3-c2ccc(C)cc2)cc1", "activity change, negative = inhibition": "-15.2% (inactive)"}
{"smiles": "CC(=O)Nc1ccc(C(=O)OCC(=O)Nc2ccc([N+](=O)[O-])cc2C(F)(F)F)cc1", "activity change, negative = inhibition": "-15% (inactive)"}
{"smiles": "Cn1nc(-c2ccccc2)c(-c2ccccc2)c(C(=O)Nc2ccc(S(N)(=O)=O)cc2)c1=O", "activity change, negative = inhibition": "-13.8% (inactive)"}
